# Assay results taken from PubChem BioAssay AID1259422 (The Scripps Research Institute Molecular Screening Center, 2018).
# Hit rate of the full screen: of about 640,000 compounds, about 9,300 (1.5%) were called active. The list comes from a sample in which actives are over-represented; it also holds similar structures and randomly drawn compounds. Values without a mark were called inactive. No stated cut-off is given here; in the data, active means inhibition above about 32%; inactive means the rest.
# Experiment: TEAD-YAP interaction inhibition, primary screen, TEAD-YAP interaction inhibitor project, luminescence, HEK-TIYL cells (AID 1259422);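 further: 0% = median of test compound wells and 100% = reference inhibitor wells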
# Conditions: TEAD-Gal4/YAP UAS-luciferase luminescence, at 9.12 µM, stronger effect = higher value
row,Compound,inhibition
1,CC(=O)NC(c1ccccc1)c1ccc2cccnc2c1O (configuration not stated),82.8% (active)
2,Clc1ccc(CN2CCN(/N=C/c3c(Cl)nc4ccccn34)CC2)cc1,35.3% (active)
3,COc1ccc(OC)c(C2C=C(c3ccc(Br)cc3)Nc3ncnn32)c1 (configuration not stated),3.26%
4,Cc1cc(C)c(/C=C/c2cc(C(F)(F)F)[nH]c(=O)n2)cc1C,-9.26%
5,C/C(=C\C(=O)ONC(=O)c1ccccc1)NCc1ccccc1,-18.2%
6,N/C(=N\OC(=O)CCCOc1ccc(Cl)cc1Cl)c1nonc1N,-6.56%
7,CCOc1ccccc1Nc1nnc(Cc2ccc(OC)cc2)c(=O)[nH]1,3.03%
8,O=C(c1cc(-c2ccc(O)cc2)on1)N1CCOCC1,50.7% (active)
9,O=C(NC1CC1)c1ccc(-c2nc3ccc(C(=O)NC4CCN(Cc5ccccc5)CC4)cc3s2)cc1,-0.23%
10,C=CCNc1ccc([N+](=O)[O-])cc1C#N,3.17%
11,O=C(NCCN1CCCCC1CO)c1ccc(OC2CCN(C(=O)C3CC3)CC2)cc1 (configuration not stated),1.44%
12,CCOc1ccc(NC(=O)c2ccc3c(=O)n(-c4ccc(F)cc4)c(=S)[nH]c3c2)cc1,4.1%
13,Cc1ccc2nc(-c3ccncc3)cc(C(=O)Nc3ccc4c(c3)OCCO4)c2c1,43.3% (active)
14,COc1cc(/C=C2/SC(=O)N(C)C2=O)cc(Br)c1OC,-1.8%
15,CC(=O)N1CCN(Cc2nc(-c3ccc(Cl)cc3)cs2)CC1,2.89%
16,COc1ccccc1-n1nnc(C(=O)N2CCCCC2)c1N,-0.58%
17,COc1ccc(-c2nc3ncnc(NCc4ccccc4)c3[nH]2)cn1,45% (active)
18,COc1ccc(NC(=S)NNS(=O)(=O)c2ccc(NC(C)=O)cc2)cc1,43.9% (active)
19,Brc1ccc2nc(-c3cccs3)cn2c1,37.5% (active)
20,COCCNc1cc(-c2cncc(-c3ccc(F)cc3)c2)nc(C)n1,-1.76%
21,Cc1cc(C(=O)COC(=O)c2ccc([N+](=O)[O-])o2)c(C)n1Cc1cccs1,0.16%
22,Cc1cc2nc3[nH]c4ccccc4c3nc2cc1C,-33%
23,Cc1ccc2oc(-c3ccc(C)c(N)c3)nc2c1,53.6% (active)
24,CCOc1ccc(C2=CC(c3cc(OC)c(OC)c(OC)c3)n3ncnc3N2)cc1 (configuration not stated),66.9% (active)

row,Compound,inhibition
1,CSc1ccccc1NC(=O)Cn1nc(C)c([N+](=O)[O-])c1C,-7.74%
2,Cc1ccc(-n2ncc3c(NCc4ccco4)ncnc32)cc1,-76.8%
3,C/C(=C\c1ccccc1)C(=O)Nc1ccccc1C(=O)O,36.6% (active)
4,COc1cccc(OC)c1C(=O)N1CCN(c2cccc(C)c2C)CC1,4.01%
5,Cc1nc2c3ccccc3n3c(CCCC(=O)NCc4cccnc4)nnc3n2n1,-0.28%
6,c1ccc2c(-c3nc(NC4CC4)c4ncn(-c5ccsc5)c4n3)csc2c1,13.5%
7,O=C(Nc1ccccc1)c1ccc(CSc2ccc(Cl)cc2)cc1,1.08%
8,COc1ccccc1Cn1c(SCC(=O)Nc2ccc(N(C)C)cc2)nc2ccccc2c1=O,-7.65%
9,Cc1cccc(N2CCN(C(=O)c3cccc(N4C(=O)C(C)CS4(=O)=O)c3)CC2)c1 (configuration not stated),-2.6%
10,COc1ccccc1N1CCN(/N=C(\C)c2cccs2)CC1,-19.5%
11,O=C(Cc1c(F)cccc1Cl)Nc1cc(C(=O)Nc2cccc(C(F)(F)F)c2)ccc1N1CC2CC(C1)c1cccc(=O)n1C2 (configuration not stated),2.29%
12,CCCCOc1ccc(NS(=O)(=O)c2cc(F)ccc2OC)cc1,1.6%
13,COc1ccc(C2CC(=O)NC3=C2C(=O)CC(c2ccccc2Cl)C3)cc1 (configuration not stated),6.64%
14,O=C(Nc1ccccc1C(F)(F)F)c1cc(S(=O)(=O)NC2CCCC2)ccc1F,1.13%
15,O=C(Nc1cccc(O)c1)c1cccnc1,24.2%
16,CCOc1ccc2cc(C#N)c(SCC(=O)NCc3ccc(OC)cc3)nc2c1,3.49%
17,CCN(CC)C(=O)CSc1nc2ccsc2c(=O)n1CCc1ccccc1,16.3%
18,COc1cccc(/C=N/NC(=O)CNc2cccc(C)c2)c1O,13.4%
19,O=C(Nc1ccccc1F)c1cnc(N2CCN(c3ncccn3)CC2)c2ccccc12,25.2%
20,COc1ccc2nc(N3CCC(NCc4cccc(F)c4F)CC3)nc(C)c2c1,5.35%
21,Cc1ccc(NC(=O)/N=C/c2sc(=O)[nH]c2O)cc1,-3.99%
22,CCOC(=O)C(CC)Sc1nnc2c(n1)[nH]c1ccc(F)cc12 (configuration not stated),-2.45%
23,CC(CCc1ccco1)NC(=O)C1CCN(c2nc3ccccc3n2C)CC1 (configuration not stated),9.58%
